Screens as filed in PubChem.
In the library only some 9.9% were active in any assay of this set; here they are far more common.
SW480 rerep: induces DNA re-replication in SW480 colon adenocarcinoma cells; AID 624297; 340,000 compounds, 1.8% hits; SW480 DNA re-replication, Hoechst DNA content imaging, 48 h; Potency, µM (titrated, usually from 46.1 µM), inactives show at the top dose re-replication activation, actives largely listed as activators; further: potency means the concentration at half of the fitted maximal effect; % of control where 0% means no effect; nearly all actives have a fitted effect of over 55% in size
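Image-based read-out: total Hoechst fluorescence of nuclei (405 nm excitation, 500-530 nm emission), with hits raising the fraction of high-intensity nuclei. SW480 colon cells incubated 48 hr with compounds at 37 C.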
MCF10A rerep: inducers of DNA re-replication in MCF 10A breast cells; MCF 10A DNA re-replication, Hoechst nuclear intensity, 48 h; Potency, µM (titrated, usually from 46.1 µM), inactives show at the top dose activity, positive = re-replication, usual class: activators; 350,000 compounds, 2.9% hits; AID 624296; further: potency means the concentration at half of the fitted maximal effect; % of control where 0% means no effect; nearly all actives have a fitted effect of over 50% in size
IL1B secr inh: blocks inflammasome-driven IL-1 beta release | activity change, % at 57.5 µM | THP-1 LPS/ATP IL-1B secretion, AlphaLISA, 16 h; hits give low values | 360,000 compounds, 4.7% hits | AID 743279; in the data active means activity change below about -50%; inconclusive means mostly about -30% to -49%; further: on the % scale 0 is the no-effect control and ±100 the full control effect
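Secreted IL-1B measured by AlphaLISA bead assay after 16 h compound exposure of THP-1 cells; compounds (final up to 57.5 uM) added 1 h before LPS (250 ng/mL) and ATP (1.25 mM) stimulation; lower signal means less secretion.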
KB-V1 cytotox: KB-V1 MDR subline cytotoxicity | 400,000 compounds, 3.4% hits | Potency, µM (top dose mostly 46.1 µM), actives largely listed as cytotoxic | KB-V1 MDR cells viability, CellTiter-Glo, 72 h; further: potency means the concentration at half of the fitted maximal effect; on the % scale 0 is the no-effect control and ±100 the full control effect; nearly all actives have a fitted effect of over 60% in size
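Compound-treated KB-V1 multidrug-resistant cells, 72 h, 37 degrees C; viability by CellTiter-Glo. Fitted qHTS curves give the values.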
KB-3-1 tox: kills parental KB-3-1 adenocarcinoma cells. Potency, µM (doses to about 46.1 µM), hits mostly cytotoxic. KB-3-1 viability, CellTiter-Glo ATP luminescence, 72 h. 400,000 compounds, 1.4% hits. AID 1347075; further: potency means the concentration at half of the fitted maximal effect; on the % scale 0 is the no-effect control and ±100 the full control effect; nearly all actives have a fitted effect of over 60% in size
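KB-3-1 parental drug-naive adenocarcinoma cells in DMEM/10% FBS, incubated 72 h at 37 C with pin-transferred compounds across a concentration series. Viability by CellTiter-Glo luminescence; concentration-response curves fitted after normalization.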
* marks the source's active call; other numbers are inactive results; [ ] = dose if it differs, or a comment. Unless noted, the call rests on the fitted dose curve; in most records, active means well fitted curve in the direction sought with a large enough effect; inconclusive means small, poorly fitted or top-dose-only effect, or another doubt; inactive means no such curve, though single readings can be large; an effect the other way counts as inactive or inconclusive.

What do the screens show for `COc1ccc(S(=O)(=O)NCc2cccnc2)cc1NC(=O)c1ccc(Cl)cc1`?
SW480 rerep: -7%; MCF10A rerep: 4%; IL1B secr inh: 5; KB-V1 cytotox: inconclusive; KB-3-1 tox: inactive

Results for CC(C)(C)NC(=O)N1CCCC(C(=O)c2cccc(Cl)c2)C1 (centres undefined) ?
SW480 rerep: -1%; MCF10A rerep: 4%; IL1B secr inh: 0; KB-V1 cytotox: inactive; KB-3-1 tox: inactive

Results for N#Cc1ccccc1Cn1c(SCC(=O)NCc2ccccc2)nc2ccccc21 ?
KB-V1 cytotox: inactive; KB-3-1 tox: inactive

Results for OC(CNCCc1ccc(C(F)(F)F)cc1)COC(c1ccccc1)c1ccccc1 (centres undefined) ?
SW480 rerep: inconclusive; MCF10A rerep: inconclusive; IL1B secr inh: -69*; KB-V1 cytotox: inactive; KB-3-1 tox: inconclusive

How did CCC(C(=O)NC(C)(C)C)N(Cc1ccco1)C(=O)CNS(=O)(=O)c1ccc(OC)cc1 (centres undefined) do in these assays?
SW480 rerep: 20%; MCF10A rerep: -25%; IL1B secr inh: -2; KB-V1 cytotox: inactive; KB-3-1 tox: inactive

What do the screens show for `O=C(CCn1c(SCC(=O)NCc2ccco2)nc2ccccc2c1=O)NCCc1ccccc1`?
SW480 rerep: -7%; MCF10A rerep: -2%; IL1B secr inh: 0; KB-V1 cytotox: 21µM*; KB-3-1 tox: inactive

Results for Cc1ncc(CO)c2c1Oc1nc(-c3ccccc3)nc(SCC(=O)Nc3cccc(O)c3)c1C2 ?
SW480 rerep: inconclusive; MCF10A rerep: 16µM*; IL1B secr inh: 7; KB-V1 cytotox: inactive; KB-3-1 tox: inconclusive

How did Cc1ccc(Nc2nc(N)nc(CSC(=S)N3CCOCC3)n2)c(C)c1 do in these assays?
SW480 rerep: -48%; MCF10A rerep: 10%; IL1B secr inh: inconclusive; KB-V1 cytotox: 8.2µM*; KB-3-1 tox: inactive

How did CCOC(=O)N1CCN(c2nc(SC)nc3sc4c(c23)CC(C)(C)OC4)CC1 do in these assays?
SW480 rerep: -4%; MCF10A rerep: 14%; IL1B secr inh: 8; KB-V1 cytotox: inactive; KB-3-1 tox: inactive

What do the screens show for `COc1ccc(OC)c(NC(=O)CSc2ccc(-c3cccnc3)nn2)c1`?
SW480 rerep: -9%; MCF10A rerep: 7%; IL1B secr inh: 9; KB-V1 cytotox: inactive; KB-3-1 tox: inactive

Results for N=C1SCC(=O)N1c1ccccc1Cl ?
SW480 rerep: -3%; MCF10A rerep: 2%; IL1B secr inh: 40; KB-V1 cytotox: inactive; KB-3-1 tox: inactive

What do the screens show for `COc1cccc(NC(=O)c2ccc(N3C(=O)C4CCC(C)CC4C3=O)cc2)c1` (centres undefined)?
SW480 rerep: 2%; MCF10A rerep: 49%; IL1B secr inh: 7; KB-V1 cytotox: inactive; KB-3-1 tox: inactive

How did O=C(NNC(=O)c1ccccc1OCc1ccccc1Cl)c1csc(N2CCOCC2)n1 do in these assays?
SW480 rerep: 8%; MCF10A rerep: 1%; IL1B secr inh: 186; KB-V1 cytotox: inactive; KB-3-1 tox: inconclusive

How did CC1Cc2cc(S(=O)(=O)NCc3ccccc3Cl)ccc2N1C(=O)C1CCC1 (centres undefined) do in these assays?
KB-V1 cytotox: inconclusive; KB-3-1 tox: 23µM*

How did COc1ccc(CNS(=O)(=O)c2ccc3c(c2)CC(C)N3C(=O)C2CC2)cc1 (centres undefined) do in these assays?
SW480 rerep: -9%; MCF10A rerep: 10%; IL1B secr inh: -65*; KB-V1 cytotox: inconclusive; KB-3-1 tox: inconclusive

Results for COCCN(Cc1ccc(OC)cc1)c1c(C)nc2ccc(C(=O)Nc3ccc(NC(C)=O)cc3)cn12 ?
IL1B secr inh: 18; KB-V1 cytotox: inactive; KB-3-1 tox: inactive

Results for COc1ccc(-c2c(C)sc(NC(=O)c3ccnn3C)c2C#N)cc1 ?
SW480 rerep: -330%; MCF10A rerep: 20%; IL1B secr inh: 10; KB-V1 cytotox: inconclusive; KB-3-1 tox: 10µM*

What do the screens show for `O=C(CCC(=O)N1CCOc2ccc(Cl)cc21)NCCCN1CCC(Cc2ccccc2)CC1`?
SW480 rerep: 7%; MCF10A rerep: -1%; IL1B secr inh: -1; KB-V1 cytotox: inactive; KB-3-1 tox: inconclusive

What do the screens show for `NC(Cc1ccccc1)c1csc(Nc2ccc(C(=O)c3ccccc3)cc2)n1` (centres undefined)?
IL1B secr inh: -69*; KB-V1 cytotox: inactive; KB-3-1 tox: inconclusive

How did C1=Cc2ccccc2/C1=C\c1ccc2c(c1)OCO2 do in these assays?
KB-V1 cytotox: inactive; KB-3-1 tox: inactive

Results for O=C(c1cc(-c2ccco2)on1)N1CCN(C(c2ccccc2)c2ccccc2)CC1 ?
SW480 rerep: 4µM*; MCF10A rerep: inconclusive; IL1B secr inh: -9; KB-V1 cytotox: inactive; KB-3-1 tox: inactive

What do the screens show for `COC(=O)c1ccccc1C(=O)c1c(C)cc(C)cc1C`?
KB-V1 cytotox: inactive

Results for Cc1ccc(Nc2c([N+](=O)[O-])ccc3nonc23)cc1C ?
SW480 rerep: -30%; MCF10A rerep: 0%; IL1B secr inh: -16; KB-V1 cytotox: inactive; KB-3-1 tox: inactive

What do the screens show for `COc1ccccc1CN1C[C@@H]2C[C@@H](c3ccc(C)c(C)c3)N3CCC[C@@]23C1=O`?
SW480 rerep: 4.1µM*; MCF10A rerep: -8%; IL1B secr inh: -17; KB-V1 cytotox: inactive; KB-3-1 tox: inactive

How did Cc1ccc(-n2c(SCC(=O)N3CC(=O)Nc4ccccc43)nc3ccccc3c2=O)cc1 do in these assays?
SW480 rerep: 12%; MCF10A rerep: 16%; IL1B secr inh: -74*; KB-V1 cytotox: 18µM*; KB-3-1 tox: inconclusive

Results for O=C(NCc1cccnc1)c1ccc(NC(=O)c2ccc([N+](=O)[O-])cc2)cc1 ?
SW480 rerep: -7%; MCF10A rerep: 14%; IL1B secr inh: 7; KB-V1 cytotox: inactive; KB-3-1 tox: inactive

Results for O=C(OCC(O)CO)c1ccccc1Nc1ccnc2cc(Cl)ccc12 (centres undefined) ?
SW480 rerep: -60%; MCF10A rerep: -40%; IL1B secr inh: -83*; KB-V1 cytotox: inconclusive; KB-3-1 tox: inactive

Results for CN(C)CC/C=C1/c2cc(F)ccc2CSc2ccc(F)cc21 ?
SW480 rerep: -40%; MCF10A rerep: -7%; IL1B secr inh: -14; KB-V1 cytotox: inactive; KB-3-1 tox: inactive

How did O=C(CSc1nnc(CNc2ccccc2)o1)N1CCCc2ccccc21 do in these assays?
SW480 rerep: -2%; MCF10A rerep: -5%; IL1B secr inh: 0; KB-V1 cytotox: 13µM*; KB-3-1 tox: inactive
